Hit rate of the full screen: of about 400,000 compounds, about 2,100 (0.53%) were called active. Inconclusive results (about 14%) are left out. The rule behind the calls is not given here. The list comes from a sample in which actives are over-represented; it also holds similar structures and randomly drawn compounds.
What follows are compounds tested against Ataxin-2 (Homo sapiens) (UniProt Q99700) (assay: qHTS for Inhibitors of ATXN expression.).
Type: functional

Chain of Ataxin-2 (Homo sapiens) (Q99700 whole entry): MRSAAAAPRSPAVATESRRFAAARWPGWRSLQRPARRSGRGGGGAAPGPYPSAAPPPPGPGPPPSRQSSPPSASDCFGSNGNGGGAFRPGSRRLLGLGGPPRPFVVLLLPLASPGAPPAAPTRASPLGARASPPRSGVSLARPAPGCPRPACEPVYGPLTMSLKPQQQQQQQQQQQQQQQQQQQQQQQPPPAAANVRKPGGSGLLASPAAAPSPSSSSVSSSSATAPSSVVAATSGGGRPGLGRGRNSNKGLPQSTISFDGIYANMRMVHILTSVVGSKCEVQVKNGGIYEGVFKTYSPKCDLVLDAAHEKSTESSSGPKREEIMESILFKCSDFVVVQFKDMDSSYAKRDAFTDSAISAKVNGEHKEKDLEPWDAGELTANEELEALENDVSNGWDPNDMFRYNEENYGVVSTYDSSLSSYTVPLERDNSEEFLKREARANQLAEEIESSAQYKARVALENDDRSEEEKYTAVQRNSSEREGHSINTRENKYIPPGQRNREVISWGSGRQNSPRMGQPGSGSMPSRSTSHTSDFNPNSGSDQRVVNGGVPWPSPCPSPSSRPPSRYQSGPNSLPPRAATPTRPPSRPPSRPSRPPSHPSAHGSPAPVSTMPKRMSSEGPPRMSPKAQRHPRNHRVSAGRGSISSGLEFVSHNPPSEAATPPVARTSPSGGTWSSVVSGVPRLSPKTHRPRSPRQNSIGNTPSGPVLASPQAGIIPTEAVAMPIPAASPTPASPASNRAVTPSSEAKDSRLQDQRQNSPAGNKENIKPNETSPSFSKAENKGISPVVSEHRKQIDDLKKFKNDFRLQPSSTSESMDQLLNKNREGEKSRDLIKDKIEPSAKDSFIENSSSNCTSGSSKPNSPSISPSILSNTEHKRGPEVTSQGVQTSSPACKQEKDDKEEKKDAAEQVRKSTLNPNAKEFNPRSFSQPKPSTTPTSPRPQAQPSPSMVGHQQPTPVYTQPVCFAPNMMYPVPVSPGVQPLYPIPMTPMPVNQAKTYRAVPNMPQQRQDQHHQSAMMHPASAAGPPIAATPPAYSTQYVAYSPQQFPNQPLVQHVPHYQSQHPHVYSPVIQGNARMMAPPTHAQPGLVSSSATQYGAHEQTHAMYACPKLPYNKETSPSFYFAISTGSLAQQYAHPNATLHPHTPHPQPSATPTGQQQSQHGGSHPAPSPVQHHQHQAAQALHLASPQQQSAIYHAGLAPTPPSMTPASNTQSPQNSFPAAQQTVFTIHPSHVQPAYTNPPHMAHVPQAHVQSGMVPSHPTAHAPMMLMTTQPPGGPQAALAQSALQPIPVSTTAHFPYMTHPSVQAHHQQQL

| Structure (SMILES) | Potency |
| --- | --- |
| Cc1ccc(C)c(Oc2coc3cc(O)ccc3c2=O)c1 | inactive |
| CC(=O)c1cccc(Nc2nc(-c3ccccc3)nc3ccccc23)c1 | inactive |
| Cc1cc(Br)ccc1-n1nc(C)c(/C=N/c2cccc3nsnc23)c1O | inactive |
| CC1(C(=O)NNC(=O)c2ccc(=O)oc2)CC1Br (stereo not given) | inactive |
| C=CCNC(=O)CSc1ncc2c(n1)-c1c(csc1SC)CC2 | inactive |
| O=C1C=CC(=O)C(CNc2ccc(C(=O)OCc3ccccc3)cc2)=C1 | 23.8 µM (active) |
| Cc1cc(NCCCN(C)C)n2c(nc3ccccc32)c1C#N | inactive |
| Cc1ccc(C(=O)c2no[n+]([O-])c2C(=O)c2ccc(C)cc2)cc1 | 31.6 µM (active) |
| CC(C)C[C@H](NC(=O)c1[nH]cnc1C(=O)N[C@@H](Cc1ccccc1)C(=O)OC(C)(C)C)C(=O)OC(C)(C)C | 25.1 µM (active) |
| COC(=O)C1=CN(CCOC23CC4CC(CC(C4)C2)C3)C=C(C(=O)OC)C1c1ccsc1 | inactive |
| C#CCOCCOCCOCCNc1nc(N2CCN(C(=O)CCCCCCCCCCNC(=O)[C@H](CCCCN)n3cc(C)nn3)CC2)nc(N2CCN(C(=O)CCCCCCCCCCNC(=O)[C@@H]([C@H](C)O)n3cc(C)nn3)CC2)n1 | 22.4 µM (active) |
| Cc1ccc(F)c([C@H]2[C@H]3C=CC[C@@H](C)[C@@H]3C(=O)N2Cc2ccccc2)c1 | 39.8 µM (active) |
| CCOc1ccc(C(C)NC(=O)c2cccs2)cc1OCC (stereo not given) | inactive |
| FC(F)(F)c1ccccc1/C=N/Nc1ccccn1 | inactive |
| CCc1ccc(-c2cc(C(=O)NN3CCOCC3)c3ccccc3n2)s1 | inactive |
| CC(C)(C)[S+]([O-])N1Cc2cc(C(=O)NCc3ccc(Oc4ccccc4)cc3)nc(-c3cccc(-c4cc5ccccc5o4)c3)c2[C@@H]1CCO (stereo not given in full) | 39.8 µM (active) |
| Cc1ccc2[nH]c3ccccc3c(=O)c2c1 | inactive |
| O=C(Nc1cccc(NC(=O)c2cc([N+](=O)[O-])ccc2Cl)n1)c1cc([N+](=O)[O-])ccc1Cl | 22.4 µM (active) |
| O=C(CCCCCn1c(=S)[nH]c2ccc(N3CCOCC3)cc2c1=O)NCc1ccccc1Cl | inactive |
| CC(C)OC(=O)CC(=O)CSc1nc2c(c(-c3cccs3)c1C#N)CCC2 | inactive |
| COc1ccc(-c2cc(=O)oc3c(C)c(O)ccc23)cc1 | inactive |
| CN(/N=C/c1ccc(Br)o1)C1=NS(=O)(=O)c2ccccc21 | inactive |
| CCOc1ccc(CNc2nc3ccccc3n2C)cc1 | inactive |

| Structure (SMILES) | Potency |
| --- | --- |
| O=[N+]([O-])c1ccc(/C=N/n2cnc3ccccc32)s1 | 22.4 µM (active) |
| Cc1sc2c(c1C)C(O)=C(/C=N/c1ccccn1)S(=O)(=O)N2C | inactive |
| CC(C)(C)C(=O)Cn1ncc(Br)c(Br)c1=O | 15.8 µM (active) |
| Cc1cccc(-c2ccc3[nH]c4c(c3c2)CCN2C[C@@H]([C@H](C)O)[C@@H](N(C)C(=O)Nc3ccc(F)cc3)C[C@@H]42)c1 | 25.1 µM (active) |
| COC(=O)c1c(C)oc2ccc(N(C(=O)Oc3ccccc3)S(=O)(=O)c3ccc(Cl)c([N+](=O)[O-])c3)cc12 | 35.5 µM (active) |
| COC(=O)Cn1nnnc1-c1nc2cc(C)c(C)cc2nc1O | inactive |
| O=[N+]([O-])c1ccc(-c2nc(Nc3cccc(O)c3)c3ccccc3n2)cc1 | 31.6 µM (active) |
| Cc1cc(C)n2c(=O)c3ccc(Cl)cc3nc2c1C#N | inactive |
| COC(=O)c1cnc(SCc2ccc(Cl)cc2)n1C | inactive |
| O=C1C=C(NCCc2ccccc2)C2(CCCCC2)O1 | inactive |
| CCOC(=O)c1c(CC(C)C)csc1NC=C1C(=O)CCCC1=O | 39.8 µM (active) |
| Cc1ccc(OCC(=O)N2CC(C)OC(C)C2)c([N+](=O)[O-])n1 (stereo not given) | inactive |
| COC(=O)c1sc2nc3c(c(-c4cccs4)c2c1N)CCCC3 | inactive |
| Cc1ccc(NC(=O)CSC(C)C(=O)OCc2cc(=O)oc3cc(O)ccc23)cc1 (stereo not given) | inactive |
| CCCc1nc2c3ccccc3ccn2c1Cc1ccccc1 | 22.4 µM (active) |
| CS(=O)(=O)c1ccc(C(=O)OCC(=O)NC(=O)C2CCCCC2)cc1[N+](=O)[O-] | 35.5 µM (active) |
| Cc1ccc2nc(Cn3cc(C(F)(F)F)cc(Cl)c3=O)cc(=O)n2c1 | inactive |
| N=c1c(C(=O)NCC2CCCO2)cc2c(=O)n3ccccc3nc2n1C1CCCCC1 (stereo not given) | inactive |
| CCN(CC)c1ccc(/C=C/c2ccc3ccc(OC)cc3[n+]2CC)cc1 | 2.82 µM (active) |
| CCOC(=O)[C@]12CCCC=C1N(Cc1ccc(Cl)cc1Cl)C(=O)[C@H](CC(=O)NCc1ccc(OC)c(OC)c1)C2 | 39.8 µM (active) |
| COc1ccc(-n2nc(C(=O)NCC(=O)Nc3ccc(F)cc3)c3ccccc3c2=O)cc1 | inactive |
| Cc1cccn2c(=O)c3cc(C(=O)NCc4ccccc4)c(=N)n(CCOCCO)c3nc12 | inactive |
| CC(C)c1ccc(O)c(C(=O)c2cnn(-c3ccccc3)c2)c1 | inactive |

| Structure (SMILES) | Potency |
| --- | --- |
| O=C(c1cnn(-c2ccccc2)c1)c1cc(F)ccc1O | inactive |
| Cn1c(=O)[nH]c(=O)c2c1nc(N1CCCCCC1)n2Cc1cccc2ccccc12 | 44.7 µM (active) |
| COc1ccc2c(c1)C(=NNc1ccc(C(=O)O)cc1)c1cc(OC)ccc1-2 | 22.4 µM (active) |
| CCN(CC(=O)NCc1ccc(F)cc1)C(=O)/C=C/c1cccs1 | inactive |
| COc1ccc(N2C(c3ccsc3)=Cc3cc4c(cc3C2c2c[nH]c3ccccc23)OCO4)cc1 (stereo not given) | 28.2 µM (active) |
| CC1(C)C(=O)C=CC(=O)C(C)(C)C(=O)C=CC(=O)C(C)(C)C2=CC=C(O2)C(C)(C)C(=O)C=CC1=O | 39.8 µM (active) |
| CCN(CC)CCN1C(=O)/C(=C\c2ccc(Cl)c([N+](=O)[O-])c2)S/C1=N\c1ccc(OC)cc1 | 28.2 µM (active) |
| O=C1c2ccccc2-c2onc3c(N4CCN(CCO)CC4)cc(N4CCN(C(=O)c5ccco5)CC4)c1c23 | 39.8 µM (active) |
| CC(=O)C1=CCC(c2ccc(Br)cc2)N(S(=O)(=O)c2ccc(C)cc2)C1 (stereo not given) | 20 µM (active) |
| CC(=O)NC(Cc1ccccc1C)C(=O)NC1CCN(C(=O)NCc2ccccc2)CC1 (stereo not given) | inactive |
| COC(=O)N/N=C/c1cccc(OC(=O)c2ccc3c(c2)OCO3)c1 | inactive |
| Nc1nc(Br)c2ccccc2c1-c1ccccc1 | inactive |
| O=C1Nc2ccc(S(=O)(=O)NCC3CCCO3)c3cccc1c23 (stereo not given) | inactive |
| COc1cc2c3nnc(-c4ccccc4)c-3cn(Cc3ccccc3F)c2cc1OC | inactive |
| O=C(/C=C/c1cn(CC(O)CN2CCc3ccccc32)c2ccccc12)c1ccc(Br)cc1 (stereo not given) | inactive |
| COc1cc(NC(=O)c2sc3ncn(CC(=O)N4CCC(C)CC4)c(=O)c3c2C)cc(OC)c1OC | inactive |
| Oc1cccc(Nc2c3ccccc3nc3ccccc23)c1 | inactive |
| O=c1cc(CN2CCN(S(=O)(=O)c3cccc(Cl)c3)CC2)c2ccc(O)cc2o1 | inactive |
| Cc1c(C)c(C)c(C(=O)C2CCN(c3ccc([N+](=O)[O-])cn3)CC2)c(C)c1C | inactive |
| COC(=O)C1=CN(CC2CCCO2)C=C(C(=O)OC)C1c1cccc(O)c1 (stereo not given) | inactive |
| COc1cc(/C=C(/C#N)c2nc3ccccc3[nH]2)ccc1OCC(=O)Nc1ccccc1C | inactive |
| CCN1C(=O)c2cccc3c(S(=O)(=O)N(C)C)ccc1c23 | inactive |
| CCc1nnc(NC(=O)c2nc(S(=O)(=O)Cc3ccc(C)cc3)ncc2Cl)s1 | 31.6 µM (active) |

| Structure (SMILES) | Potency |
| --- | --- |
| Cc1cccc(C2=NN(c3ccc(Br)cc3)[C@@H](C(=O)N3CCOC3=O)[C@@H]2c2ccccc2)c1 | inactive |
| COc1cc(OC)c(OC)cc1C=Cc1ccc2ccccc2n1 | inactive |
| COc1ccc(C2CC(c3ccc4ccccc4c3)=NN2C(=O)CNC2CCCCC2)cc1 (stereo not given) | 39.8 µM (active) |
| Cc1c(C#N)c(NC(=O)CCl)n(Cc2cccs2)c1C | 11.2 µM (active) |
| Cc1c(C(=O)Cc2ccccc2)n(C)c2ccccc12 | inactive |
| Clc1ccc(SCc2csc(N3CCOCC3)n2)cc1 | inactive |
| O=C(CCCCCn1c(=S)[nH]c2ccc(N3CCOCC3)cc2c1=O)NCc1ccc(Cl)cc1 | inactive |
| CC(C)(C=O)C1=CC(=O)c2ccccc2C1=O | 10 µM (active) |
| Cc1ccc(-c2nc3cnccn3c2Nc2c(C)cccc2C)o1 | inactive |
| O=C(/C=C/Nc1ccccc1Oc1ccccc1)c1ccco1 | inactive |
| Cc1cc(Nc2cccc(Cl)c2)nc2ccc(NC(=O)c3cncc(Br)c3)cc12 | inactive |
| Cc1nnsc1C(=O)NNC(=O)Nc1ccccc1 | inactive |
| O=C1CN(C(=O)NCC(=O)N2CCCC2)c2ccccc2N1 | inactive |
| Cc1cccc(C)c1OCC(O)CNC(C)c1ccccc1 (stereo not given) | inactive |
| CCN(CC)c1ccc(/C=N/NC(=O)c2nnn(-c3nonc3N)c2-c2ccc(C)cc2)cc1 | inactive |
| O=C(CCl)N1N=C(c2cccs2)CC1c1ccco1 (stereo not given) | 5.32 µM (active) |
| COc1ccc(CSc2ncnc3sccc23)cc1F | inactive |
| Cc1nc(COc2ccccc2Cl)sc1-c1ccnc(N)n1 | inactive |
| CC(=O)N1CCC(=NNc2ncc(C(F)(F)F)cc2Cl)CC1 | inactive |
| CC(C)CNC(=O)COC(=O)c1c2c(nc3ccccc13)/C(=C/c1cccs1)CC2 | inactive |
| O=[N+]([O-])c1ccc(/C=N/Nc2ncc(-c3ccccc3)cn2)cc1 | inactive |
